Test results reported in PubChem BioAssay (NCATS).
Records with an inconclusive call do not appear. Activity calls are given as the source filed them. Calls follow the shape of the dose curve; as a rule, active = well fitted curve in the direction sought with a large enough effect; inconclusive = small, poorly fitted or top-dose-only effect, or another doubt; inactive = no such curve, though single readings can be large; an effect the other way counts as inactive or inconclusive.

Assays:
[1] = biological target: Glutathione peroxidase 1 (Homo sapiens) (UniProt P07203); experiment: Primary qHTS Assay for Inhibitors of Recombinant Selenoprotein Glutathione Peroxidase 1 (GPX1) (AID 1845191); also: nearly all actives have a fitted effect of over 65% in size
Chain of Glutathione peroxidase 1 (Homo sapiens) (P07203 whole entry, looked up): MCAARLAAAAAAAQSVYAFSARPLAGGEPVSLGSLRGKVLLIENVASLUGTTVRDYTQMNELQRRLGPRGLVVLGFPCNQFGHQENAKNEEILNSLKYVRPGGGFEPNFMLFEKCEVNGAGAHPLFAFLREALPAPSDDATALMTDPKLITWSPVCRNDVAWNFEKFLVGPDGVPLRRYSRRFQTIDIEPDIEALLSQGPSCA
Procedure, shortened: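 GR-coupled readout: NADPH consumption tracked by fluorescence, ex 340/em 450 nm, at t=0 and after 15 min at RT. Final mix 10 nM GPX1, 1 mM GSH, 0.5 mM CHP, 0.5 mM NADPH, 100 nM GR, 0.01% BSA, following 30 min enzyme–compound preincubation.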

[2] = Viability counterscreen for antagonist of constitutive androstane receptor (CAR) against the NCATS DSHEA and TCM libraries (AID 1794837);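 also: compound exposure lasted 24 h before viability reading; 0% is about no effect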
Procedure, shortened: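 Cells: HepG2 line carrying CYP2B6 reporter and hCAR, seeded and attached 5 h. Then pin-transferred test substances plus agonist CITCO at 48 uM final; 24 h incubation; fluorogenic viability reagent, 1 h.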

[3] = HepG2 viability counterscreen (readout 2: ATP content) against the NCATS DSHEA and TCM libraries (AID 1794840); also: 0% is about no effect
Procedure, shortened: (§1)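 Same wells read twice: first fluorescence from cleaved GF-AFC substrate (25 uM final, 30 min, 37C) for live-cell protease, then CellTiter-Glo luminescence after 30 min at room temperature for ATP. HepG2 cells were exposed ~24 h to substances.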

[4] = HepG2 viability counterscreen (readout 1: protease activity) against the NCATS DSHEA and TCM libraries (AID 1794841);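 also: cells exposed to compounds for about 24 h before the protease read; 0% is about no effect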
Procedure, shortened: as §1

[5] = KB-3-1 P-gp reporter qHTS against the NCATS DSHEA and TCM libraries (AID 1919975); also: 0% is about no effect
Procedure, shortened: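 KB-3-1 parental line, 1536-well qHTS: cells seeded, ~4 h attachment, pintool compound addition, ~72 h at 37C, then CellTiter-Glo, 30 min RT, luminescence. Concentration-response format.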

[6] = qHTS Counterscreen for compound interference against the NCATS DSHEA and TCM libraries (AID 1919978); conditions: firefly luciferase detection reagent interference, luminescence;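 also: compounds preincubated with 1 µM D-luciferin or buffer before detection reagent; % of control where 0% means no effect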
Procedure, shortened: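 Compounds, titrated from 19.5 nM to 39.8 uM final, were pinned onto 1 uM D-luciferin or plain 100 mM potassium phosphate. After 15 min at room temperature, luciferin detection reagent was added for 30 min before the luminescence read.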

[7] = Dual reporter qHTS for agonist of Pregnane X Receptor (hPXR) against the NCATS DSHEA and TCM libraries: Fluorescence readout (AID 1920058); also: 0% is about no effect
Procedure, shortened: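 In this qHTS counter-read, reporter-bearing HepG2 cells in charcoal-stripped serum received substances for approximately 24 h before viability was assessed fluorometrically with CellTiter-Fluor.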

[8] = biological target: Nuclear receptor subfamily 1 group I member 2 (Homo sapiens) (UniProt O75469); experiment: Dual reporter qHTS for antagonist of Pregnane X Receptor (hPXR) against the NCATS DSHEA and TCM libraries: Luminescence Readout (AID 1920060);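 also: HepG2 cells carrying hPXR luciferase reporter stimulated with rifampicin at 2 µM; 0% is about no effect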
Chain of Nuclear receptor subfamily 1 group I member 2 (Homo sapiens) (O75469 whole entry, looked up): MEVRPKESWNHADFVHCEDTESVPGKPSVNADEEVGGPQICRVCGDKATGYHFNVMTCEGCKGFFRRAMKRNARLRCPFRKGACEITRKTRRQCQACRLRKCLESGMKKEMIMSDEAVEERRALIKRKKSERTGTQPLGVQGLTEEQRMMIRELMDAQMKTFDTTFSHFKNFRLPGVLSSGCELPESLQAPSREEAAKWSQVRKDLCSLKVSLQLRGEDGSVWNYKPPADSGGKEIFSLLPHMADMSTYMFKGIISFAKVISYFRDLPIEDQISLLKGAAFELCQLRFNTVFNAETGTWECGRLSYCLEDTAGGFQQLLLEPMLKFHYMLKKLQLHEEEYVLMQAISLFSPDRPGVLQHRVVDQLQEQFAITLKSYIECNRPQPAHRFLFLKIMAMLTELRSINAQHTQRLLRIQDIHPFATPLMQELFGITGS
Procedure, shortened: (§2)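 Antagonist mode: rifampicin 2 uM final co-added with compounds to hPXR-LucHepG2 cells for 24 h at 37C. Viability by CellTiter-Fluor, Ex/Em 405/540 nm, 1 h; reporter by ONE-Glo luminescence.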

[9] = Dual reporter qHTS for antagonist of Pregnane X Receptor (hPXR) against the NCATS DSHEA and TCM libraries: Fluorescence Readout (AID 1920061); also: 0% is about no effect
Procedure, shortened: as §2

Cn1cc(C2=C(c3cn(CCCN)c4ccccc34)C(=O)NC2=O)c2ccccc21
inactive: Potency [1]

CC1=C2[C@H]([C@@H](C)CC[C@@H]2/C=C(\C)C(=O)O)[C@@H](O)C1
inactive: outcome [2] | outcome [3] | outcome [4] | outcome [5] | max response [6] -1.15% | outcome [7] | outcome [8] | outcome [9]
